Results on five molecules are retold here after PubChem BioAssay (EPA / NIEHS).

In general, AC50 refers to the midpoint of the concentration-response curve, whichever way the signal moves.

SMILES strings stand for the structures. Results filed as inconclusive are left out. The source made the active and inactive calls. The calls were made as follows, unless noted: active = hit-call score of the fitted dose curve at least 0.9, where 1 is the maximum; inactive = score below 0.9.

Assay [1] can be described thus: BSK_LPS_SRB: Viability Assessment in the BioMAP Diversity Plus: LPS Assay (AID 2283079).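 Also: total protein by sulforhodamine B absorbance as a cytotoxicity measure; measured one day after compound addition; fitted in both directions against DMSO so loss or gain of signal counts.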 As to conditions: primary human HUVEC with PBMC. The method in brief:
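Cytotoxicity endpoint in human endothelial–PBMC co-culture: 24 h exposure, then SRB (0.1%) staining, 560 nm read.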

Read-out in assay [2]: Interleukin-1 alpha (IL1a), IL1A (gene 3552)
As to the kind of experiment: BSK_LPS_IL1a: BioMAP Diversity Plus: LPS Assay for Interleukin-1 alpha (IL1a) Biomarker Activity (AID 2283080). Particulars: primary human HUVEC with PBMC; actives raise or lower the signal. The method in brief: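 Primary human HUVEC and PBMC co-culture stimulated with LPS is dosed and harvested at 24 h. Both increases and decreases in ELISA-measured IL-1a are scored relative to DMSO.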

Read-out in assay [3]: Monocyte Chemoattractant Protein-1 (MCP1), CCL2 (gene 6347)
Put plainly: BSK_LPS_MCP1: BioMAP Diversity Plus: LPS Assay for Monocyte Chemoattractant Protein-1 (MCP1) Biomarker Activity (AID 2283081). Particulars: primary human HUVEC with PBMC; actives raise or lower the signal. The method in brief: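 Values derive from bidirectional fitting against DMSO of ELISA-measured MCP-1 in a human primary endothelial and mononuclear cell co-culture, 24 h after chemical addition under LPS activation.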

The nature of assay [4]: BSK_LPS_PGE2: BioMAP Diversity Plus: LPS Assay for Prostaglandin E2 (PGE2) Biomarker Activity (AID 2283082).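 As to AC50: secreted prostaglandin E2 measured by ELISA in LPS-stimulated co-culture.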 Particulars: primary human HUVEC with PBMC; actives raise or lower the signal. The method in brief:
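HUVEC plus PBMC co-culture stimulated with LPS; secreted PGE2 quantified by ELISA 24 h after chemical dosing. Activity fitted bidirectionally against DMSO as negative control and baseline; parallel SRB total-protein staining served as cytotoxicity check.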

Read-out in assay [5]: Macrophage colony-stimulating factor (MCSF), CSF1 (gene 1435)
Put plainly: BSK_LPS_MCSF: BioMAP Diversity Plus: LPS Assay for Macrophage colony-stimulating factor (MCSF) Biomarker Activity (AID 2283083). Particulars: primary human HUVEC with PBMC; actives raise or lower the signal. The method in brief: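 Bidirectional fit versus DMSO of ELISA-measured M-CSF in co-cultured human umbilical vein endothelial cells and PBMC, sampled 24 h after dosing.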

Read-out in assay [6]: Tissue Factor, F3 (gene 2152)
Put plainly: BSK_LPS_TissueFactor: BioMAP Diversity Plus: LPS Assay for Tissue Factor Biomarker Activity (AID 2283084). As to conditions: primary human HUVEC with PBMC; actives raise or lower the signal. The method in brief:
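Read-out: CD142 ELISA, 24 h. System: LPS-driven human endothelial/PBMC co-culture. Analysis: up- or down-signal fitted against DMSO.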

Read-out in assay [7]: Tumor necrosis factor (Homo sapiens) (UniProt P01375)
Put plainly: BSK_LPS_TNFa: BioMAP Diversity Plus: LPS Assay for Tumour Necrosis Factor alpha (TNFa) Biomarker Activity (AID 2283085). Particulars: primary human HUVEC with PBMC; actives raise or lower the signal. The method in brief: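 Human umbilical vein endothelial cells co-cultured with PBMC were exposed to test chemical and TNFa measured by ELISA 24 h after dosing. Bidirectional curve fitting was done relative to DMSO as negative control and baseline.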

Read-out in assay [8]: Vascular cell adhesion molecule 1 (VCAM1), VCAM1 (gene 7412)
Put plainly: BSK_LPS_VCAM1: BioMAP Diversity Plus: LPS Assay for Vascular cell adhesion molecule 1 (VCAM1) Biomarker Activity (AID 2283086). Particulars: primary human HUVEC with PBMC; actives raise or lower the signal. The method in brief: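 Human umbilical vein endothelial cells co-cultured with peripheral blood mononuclear cells under LPS stimulation were exposed to test chemical for 24 h. VCAM-1 levels were then measured by ELISA, with bidirectional curve fitting relative to DMSO as negative control and baseline.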

Read-out in another assay: CD38, CD38 (gene 952)
As to the kind of experiment: BSK_SAg_CD38: BioMAP Diversity Plus: SAg Assay for CD38 Biomarker Activity (AID 2283087). Particulars: primary human HUVEC with PBMC; actives raise or lower the signal. The method in brief: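 Fluorescence ELISA of cell-surface CD38 served as the read-out, with either increase or decrease fitted against DMSO controls. Cells were a human umbilical vein endothelium plus PBMC co-culture under SEB/TSST-1 stimulation, measured 24 h after dosing.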

Read-out in a further assay: CD40, CD40 (gene 958)
Put plainly: BSK_SAg_CD40: BioMAP Diversity Plus: SAg Assay for CD40 Biomarker Activity (AID 2283088). As to conditions: primary human HUVEC with PBMC; actives raise or lower the signal. The method in brief: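 Endpoint derived by fitting increases or decreases versus DMSO controls. CD40 is detected by fluorescence ELISA in a human vascular co-culture of endothelium and PBMC at 24 h.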

Read-out in assay [9]: Monocyte Chemoattractant Protein-1 (MCP1), CCL2 (gene 6347)
Put plainly: BSK_SAg_MCP1: BioMAP Diversity Plus: SAg Assay for Monocyte Chemoattractant Protein-1 (MCP1) Biomarker Activity (AID 2283090). As to conditions: primary human HUVEC with PBMC; actives raise or lower the signal. The method in brief:
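MCP-1 levels in the endothelial–PBMC SAg co-culture were quantified by ELISA at 24 h post-dosing; both increases and decreases versus DMSO scored. Cytotoxicity monitored by SRB total protein in parallel cultures.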

Read-out in assay [10]: E-selectin (Homo sapiens) (UniProt P16581)
As to the kind of experiment: BSK_SAg_Eselectin: BioMAP Diversity Plus: SAg Assay for Eselectin Biomarker Activity (AID 2283091). Particulars: primary human HUVEC with PBMC; actives raise or lower the signal. The method in brief:
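Endpoint values derive from bidirectional fitting relative to DMSO, using ELISA-measured E-selectin in a human vascular co-culture (umbilical vein endothelium plus PBMC) sampled 24 h after dosing.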

Read-out in assay [11]: Monokine induced gamma interferon (MIG), CXCL9 (gene 4283)
Put plainly: BSK_SAg_MIG: BioMAP Diversity Plus: SAg Assay for Monokine induced gamma interferon (MIG) Biomarker Activity (AID 2283092). Particulars: primary human HUVEC with PBMC; actives raise or lower the signal. The method in brief:
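Values reflect bidirectional fitting of ELISA-measured MIG against DMSO vehicle, taken 24 h after dosing of a co-culture of human umbilical vein endothelial cells and peripheral blood mononuclear cells.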

Assay [12] can be described thus: BSK_SAg_PBMCCytotoxicity: PBMC Cytotoxicity Assessment in the BioMAP Diversity Plus: SAg Assay (AID 2283093).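 Also: PBMC viability measured as Alamar Blue reduction fluorescence at 546/580 nm; fitted both ways against DMSO so a hit may be loss or gain of signal.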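 As to AC50: PBMC superantigen activated with SEB plus TSST-1 one hour after compound addition.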 Particulars: primary human HUVEC with PBMC. The method in brief:
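Human umbilical vein endothelial cells co-cultured with PBMC; PBMC (75,000/well) pre-treated with compound 1 h, then activated with SEB and TSST-1 (20 ng/mL final each) for 90 h. Alamar Blue added 6 h, fluorescence 546/580 nm; bidirectional fit versus DMSO.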

Read-out in assay [13]: Interleukin-8 (IL8), CXCL8 (gene 3576)
As to the kind of experiment: BSK_SAg_IL8: BioMAP Diversity Plus: SAg Assay for Interleukin-8 (IL8) Biomarker Activity (AID 2283094). Particulars: primary human HUVEC with PBMC; actives raise or lower the signal. The method in brief: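 Human umbilical vein endothelial cells co-cultured with peripheral blood mononuclear cells; IL-8 measured by ELISA 24 h after chemical dosing. Bidirectional concentration-response fitting used DMSO as negative control and activity baseline.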

A short description of assay [14]: BSK_SAg_Proliferation: Cell Proliferation Assessment in the BioMAP Diversity Plus: SAg Assay (AID 2283095).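 Also: relative cell number as total protein by SRB absorbance in sub-confluent culture.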 Particulars: primary human HUVEC with PBMC. The method in brief: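 Human umbilical vein endothelial cells co-cultured with peripheral blood mononuclear cells; total protein measured by sulforhodamine B staining (0.1% SRB after 10% TCA fixation), absorbance at 560 nm, at 96 h. Bidirectional fit against DMSO baseline.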

The nature of assay [15]: BSK_SAg_SRB: Viability Assessment in the BioMAP Diversity Plus: SAg Assay (AID 2283096).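 Also: cells read one day after compound addition; hits may be either gain or loss of signal compared with DMSO.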 As to conditions: primary human HUVEC with PBMC. The method in brief: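 Endothelial/PBMC primary human co-culture; compound 24 h; fix 10% TCA, stain 0.1% SRB, A560; protein content as cytotoxicity proxy; bidirectional curve fit, DMSO = baseline.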
Read-out in a further assay: CD69, CD69 (gene 969)
Put plainly: BSK_SAg_CD69: BioMAP Diversity Plus: SAg Assay for CD69 Biomarker Activity (AID 2283089). As to conditions: primary human HUVEC with PBMC; actives raise or lower the signal. The method in brief: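 Values derive from bidirectional fitting relative to DMSO vehicle. Cells: umbilical vein endothelium plus peripheral blood mononuclear cells, treated 24 h before fluorescent ELISA for CD69.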

The target of assay [16] is human CYP19A1, CYP19A1 (gene 1588) (UniProt P11511). Put plainly: NVS_ADME_hCYP19A1: NovaScreen (NVS) CYP450-related Enzyme Activity (ADME) Assay for human CYP19A1 (AID 2283098; active = hit-call score of the fitted dose curve at least 0.9, where 1 is the maximum). The method in brief:
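Cell-free enzyme assay with recombinant protein and a specific fluorogenic substrate, read by fluorescence intensity 0.5 h after dosing. Primary screen ran in duplicate at 10 uM; actives were retested in concentration series. Loss of signal versus acetonitrile baseline.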

Chain of Tumor necrosis factor (Homo sapiens) (P01375 whole entry, looked up): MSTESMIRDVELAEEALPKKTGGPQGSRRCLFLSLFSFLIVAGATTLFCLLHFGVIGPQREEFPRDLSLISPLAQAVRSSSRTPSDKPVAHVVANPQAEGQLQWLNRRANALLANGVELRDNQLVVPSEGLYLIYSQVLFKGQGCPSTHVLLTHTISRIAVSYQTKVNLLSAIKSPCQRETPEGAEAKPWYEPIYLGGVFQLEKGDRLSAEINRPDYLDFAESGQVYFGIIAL
Chain of E-selectin (Homo sapiens) (P16581 whole entry, looked up): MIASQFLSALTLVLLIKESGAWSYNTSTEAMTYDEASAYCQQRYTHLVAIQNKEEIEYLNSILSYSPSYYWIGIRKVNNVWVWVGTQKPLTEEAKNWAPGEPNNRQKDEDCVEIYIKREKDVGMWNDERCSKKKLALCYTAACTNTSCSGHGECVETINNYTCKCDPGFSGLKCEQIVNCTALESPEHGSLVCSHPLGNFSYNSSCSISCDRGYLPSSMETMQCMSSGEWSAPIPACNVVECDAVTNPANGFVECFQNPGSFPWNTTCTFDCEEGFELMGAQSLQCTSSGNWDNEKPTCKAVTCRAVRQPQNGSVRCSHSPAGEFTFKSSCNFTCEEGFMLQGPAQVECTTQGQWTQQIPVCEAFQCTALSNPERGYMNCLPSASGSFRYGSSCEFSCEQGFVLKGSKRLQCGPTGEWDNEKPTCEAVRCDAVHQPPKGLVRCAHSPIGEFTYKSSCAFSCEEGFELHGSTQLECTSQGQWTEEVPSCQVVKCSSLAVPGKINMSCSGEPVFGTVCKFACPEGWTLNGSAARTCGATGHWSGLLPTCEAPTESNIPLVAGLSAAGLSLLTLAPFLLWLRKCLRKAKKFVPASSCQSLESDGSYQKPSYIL
Chain of human CYP19A1, CYP19A1 (gene 1588) (P11511 whole entry, looked up): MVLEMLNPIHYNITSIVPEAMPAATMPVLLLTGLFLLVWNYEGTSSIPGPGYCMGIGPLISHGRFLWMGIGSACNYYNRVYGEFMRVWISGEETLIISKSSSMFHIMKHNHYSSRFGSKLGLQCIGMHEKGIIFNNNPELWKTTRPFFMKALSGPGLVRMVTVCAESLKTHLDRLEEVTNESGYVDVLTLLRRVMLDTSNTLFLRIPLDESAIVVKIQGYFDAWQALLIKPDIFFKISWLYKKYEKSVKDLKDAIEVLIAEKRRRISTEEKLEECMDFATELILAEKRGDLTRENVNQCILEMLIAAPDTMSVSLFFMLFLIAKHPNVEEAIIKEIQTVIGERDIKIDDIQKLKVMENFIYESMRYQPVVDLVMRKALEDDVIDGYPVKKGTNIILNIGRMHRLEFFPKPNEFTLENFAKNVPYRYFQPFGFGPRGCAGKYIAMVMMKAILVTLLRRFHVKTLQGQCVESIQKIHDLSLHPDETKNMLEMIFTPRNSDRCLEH

Consider `CCCCCOC(=O)COc1cc(N2C(=O)C3=C(CCCC3)C2=O)c(F)cc1Cl`, for which the outcome in assay [1] is “inactive”; in assay [2], “inactive”; in assay [3], “inactive”; in [4], “inactive”; in assay [5], “inactive”; with CD38, CD38 (gene 952), “inactive”. The outcome in [9], in assay [11], in assay [12], in assay [13] and in assay [15] was inactive. Moreover, the AC50 in [6] is 27.8 µM (active); in assay [7], 20 µM (active); in assay [8], 15 µM (active); with CD40, CD40 (gene 958), 20 µM (active); in assay [10] it was 15.8 µM (active); in [14] it was 14.3 µM (active).

With `CC(C)(C)[C@@H](O)[C@@H](Cc1ccc(Cl)cc1)n1cncn1`, the result in [1], in [3], in assay [4], in assay [5], in [6] and in assay [7] was inactive. Besides, the outcome in assay [8] is “inactive”; with CD38, CD38 (gene 952), “inactive”; with CD40, CD40 (gene 958), “inactive”; in [9], “inactive”; in assay [11] it was “inactive”; in assay [15] it was “inactive”. Also, the AC50 in assay [2] was 3.97 µM (active); in assay [10], 8.51 µM (active); in assay [12], 3.76 µM (active); in assay [13] it was 7.99 µM (active); in assay [14], 12.6 µM (active).

As to `CN(C)C(=O)Nc1ccc(Cl)c(Cl)c1`, the outcome in assay [1], in assay [2], in assay [3], in [5], in assay [6] and in assay [7] was inactive. Also, the outcome in [8] was “inactive”; in the assay with CD38, CD38 (gene 952) it was “inactive”; in the assay with CD40, CD40 (gene 958), “inactive”; in assay [9], “inactive”; in assay [10], “inactive”; in assay [11] it was “inactive”. The outcome in assay [12], in assay [13], in assay [14] and in [15] was inactive. For the same molecule, in assay [4], the half-maximal activity concentration (AC50) is 7.82 µM (active).

For the molecule `c1ccc(Nc2ccccc2)cc1`, the outcome in assay [1], in assay [2], in assay [3], in assay [5], in [6] and in [8] was inactive. Also, the outcome was “inactive” in the assay with CD38, CD38 (gene 952); “inactive” with CD40, CD40 (gene 958); “inactive” in [9]; “inactive” in [10]; “inactive” in assay [11]; “inactive” in assay [12]. In addition, the outcome in [13], in assay [14] and in assay [15] was inactive. In addition, the AC50 in assay [4] is 3.51 µM (active); in assay [7], 13 µM (active).

For the molecule `CCCCOCCOCCOCc1cc2c(cc1CCC)OCO2`, the AC50 in [1] was 12.1 µM (active); in [7] it was 25.3 µM (active); in [12], 15.9 µM (active). For the same molecule, the result in assay [2], in assay [3], in assay [4], in assay [5], in [6] and in assay [8] was inactive. The outcome with CD38, CD38 (gene 952) is “inactive”; with CD40, CD40 (gene 958), “inactive”; in the assay with CD69, CD69 (gene 969) it was “inactive”; in assay [9], “inactive”; in [10], “inactive”; in assay [11] it was “inactive”. The outcome in assay [13], in assay [14], in assay [15] and in [16] was inactive.
